PubChem BioAssay (NCATS)
Inconclusive results are not listed. Active and inactive are the calls of the source. Calls follow the shape of the dose curve; as a rule, active = well fitted curve in the direction sought with a large enough effect; inconclusive = small, poorly fitted or top-dose-only effect, or another doubt; inactive = no such curve, though single readings can be large; an effect the other way counts as inactive or inconclusive.

Assays:
[1] = test system: CRL-7250; test: Cytotoxic Profiling of Annotated Libraries Using Quantitative High-Throughput Screening (AID 1296008); details: Five cell lines viability, CellTiter-Glo ATP luminescence, 48-72 h; max response: active compounds read low; also: nearly all actives have a fitted effect of over 60% in size; as to max response: % is scaled to controls: 0 for no effect and ±100 for the full control effect
Summary of the method: (§1)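 Compounds were pin-transferred onto cells and incubated 48 or 72 hr at 37 degree Celsius, 95% humidity. CellTiter-Glo was added, plates sat 10 min at room temperature, then ATP-coupled luminescence was imaged as the viability read-out.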

[2] = test system: HEK293; test: as above; details: Five cell lines viability, CellTiter-Glo ATP luminescence, 48-72 h; max response: active compounds read low
Summary of the method: as §1

[3] = test system: HaCat; test: as above; details: Five cell lines viability, CellTiter-Glo ATP luminescence, 48-72 h; max response: active compounds read low
Summary of the method: as §1

[4] = test system: KB-3-1; test: as above; details: Five cell lines viability, CellTiter-Glo ATP luminescence, 48-72 h; max response: active compounds read low
Summary of the method: as §1

[5] = test system: NIH3T3; test: as above; details: Five cell lines viability, CellTiter-Glo ATP luminescence, 48-72 h; max response: active compounds read low
Summary of the method: as §1

[6] = test system: HACAT; test: qHTS assay to identify novel small-molecules to repurpose for Merkel cell carcinoma treatment (AID 1296009); details: MCC and control cell lines, CellTiter-Glo viability, 72 h; at 44.8 µM (top of the series) unless noted; also: nearly all actives have a fitted effect of over 60% in size
Summary of the method: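 Cells exposed to NPC (8-point) and MIPE (11-point) compound dilutions for 72 hr at 37 degree celsius; viability read by CellTiter-Glo luminescence, normalized to no-cell and DMSO in-plate controls.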

[7] = test system: C33A; test: Primary qHTS to identify gynecologic anti-cancer compounds using libraries of approved drugs and bioactive compounds (AID 1345084); details: Gynecologic cancer cell panel viability, ATPlite luminescence, 48 h; series mostly up to 57.5 µM; also: % is scaled to controls: 0 for no effect and ±100 for the full control effect; nearly all actives have a fitted effect of over 55% in size
Summary of the method: (§2)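 Luminescence from the ATPlite ATP-monitoring reagent indicates viable cell number; lower signal means cytotoxicity. Cells received compound 16 h after seeding and were exposed for 48 h across five concentrations.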

[8] = test system: CAOV3; test: as above; details: Gynecologic cancer cell panel viability, ATPlite luminescence, 48 h; series mostly up to 57.5 µM
Summary of the method: as §2

[9] = test system: CASKI; test: as above; details: Gynecologic cancer cell panel viability, ATPlite luminescence, 48 h; series mostly up to 57.5 µM
Summary of the method: as §2

[10] = test system: Es-2; test: as above; details: Gynecologic cancer cell panel viability, ATPlite luminescence, 48 h; series mostly up to 57.5 µM
Summary of the method: as §2

[11] = test system: HeLa; test: as above; details: Gynecologic cancer cell panel viability, ATPlite luminescence, 48 h; series mostly up to 57.5 µM
Summary of the method: as §2

[12] = test system: Hek293T; test: as above; details: Gynecologic cancer cell panel viability, ATPlite luminescence, 48 h, control line for the selectivity index; series mostly up to 57.5 µM
Summary of the method: as §2

[13] = test system: JEG-3; test: as above; details: Gynecologic cancer cell panel viability, ATPlite luminescence, 48 h; series mostly up to 57.5 µM
Summary of the method: as §2

[14] = test system: OV90; test: as above; details: Gynecologic cancer cell panel viability, ATPlite luminescence, 48 h; series mostly up to 57.5 µM
Summary of the method: as §2

[15] = test system: PA-1; test: as above; details: Gynecologic cancer cell panel viability, ATPlite luminescence, 48 h; series mostly up to 57.5 µM
Summary of the method: as §2

COC(=O)C(CC1(O)c2ccccc2N2C(=O)C(CC(C)C)NC21)n1cnc2ccccc2c1=O (stereo not given)
inactive: outcome [1] | max response [2] -5.33% | outcome [3] | outcome [4] | outcome [5] | outcome [6] inactive [at 17.4 µM] | Potency [7] | Potency [8] | outcome [9] | Potency [10] | Potency [11] | Potency [12] | Potency [13] | Potency [14] | Potency [15]

CC(=O)/C=C/C1(O)C(C)CC(O[C@@H]2O[C@H](CO)[C@@H](O)[C@H](O)[C@H]2O)CC1(C)C (stereo not given in full)
inactive: outcome [1] | max response [2] 1.81% | outcome [3] | outcome [4] | max response [5] -2.62% | outcome [6] inactive [at 17.4 µM] | Potency [7] | Potency [8] | outcome [9] | Potency [10] | Potency [11] | Potency [12] | Potency [13] | Potency [14] | Potency [15]

C/C=C/C=C/C=C/C(=O)N(C)C(C(=O)NC(C)C(=O)N1CCCC1C(N)=O)C(C)C (stereo not given)
inactive: max response [1] -4.46% | max response [2] 2.9% | outcome [3] | outcome [4] | max response [5] 0.323% | outcome [6] inactive [at 17.4 µM] | Potency [7] | Potency [8] | outcome [9] | Potency [10] | Potency [11] | Potency [12] | Potency [13] | Potency [14] | Potency [15]

COc1cc(O[C@@H]2O[C@H](CO[C@H]3OC[C@](O)(CO)[C@H]3O)[C@@H](O)[C@H](O)[C@H]2O)cc(OC)c1O
inactive: max response [1] -3.27% | max response [2] 0.643% | outcome [3] | outcome [4] | max response [5] -4.07% | outcome [6] inactive [at 17.4 µM] | Potency [7] | Potency [8] | outcome [9] | Potency [10] | Potency [11] | Potency [12] | Potency [13] | Potency [14] | Potency [15]

NC1=NC2(c3cc(NC(=O)c4ccc(F)cn4)ccc3F)COCC2CS1 (stereo not given)
inactive: max response [1] 3.35% | max response [2] -14.7% | outcome [3] | max response [4] -4.81% | max response [5] -8.12% | outcome [6] | Potency [7] | Potency [8] | outcome [9] | Potency [10] | Potency [11] | Potency [12] | Potency [13] | Potency [14] | Potency [15]

COC1OC(O)C2(CCC3(O2)C(C)CC2OC(=O)C4(C)CCCC3(C)C24)C1O (stereo not given)
inactive: outcome [1] | max response [2] -1.02% | outcome [3] | max response [4] -1.51% | max response [5] 1.38% | outcome [6] | Potency [7] | Potency [8] | outcome [9] | Potency [10] | Potency [11] | Potency [12] | Potency [13] | Potency [14] | Potency [15]

C=C1CCC2C(C)(C)CCC[C@]2(C)[C@H]1CC/C(C)=C/C(=O)O (stereo not given in full)
inactive: outcome [1] | max response [2] -1.43% | outcome [3] | max response [4] -7.37% | max response [5] 2.18% | outcome [6] | Potency [7] | Potency [8] | outcome [9] | Potency [10] | Potency [11] | Potency [12] | Potency [13] | Potency [14] | Potency [15]

CC(C)(O)/C=C/C(=O)[C@](C)(O)[C@H]1[C@H](O)C[C@@]2(C)[C@@H]3CC=C4[C@@H](C=C(O[C@@H]5O[C@H](CO)[C@@H](O)[C@H](O)[C@H]5O)C(=O)C4(C)C)[C@]3(C)C(=O)C[C@]12C
inactive: max response [1] -3.34% | max response [2] -7.75% | outcome [3] | max response [4] 0.874% | max response [5] 1.79% | outcome [6] inactive [at 17.4 µM] | Potency [7] | Potency [8] | outcome [9] | Potency [10] | Potency [11] | Potency [12] | Potency [13] | Potency [14] | Potency [15]

COc1cc(C(=O)OC[C@@]2(O)CO[C@@H](O[C@H]3[C@H](Oc4ccc(O)cc4)O[C@H](CO)[C@@H](O)[C@@H]3O)[C@@H]2O)cc(OC)c1O
inactive: outcome [1] | max response [2] -3.3% | outcome [3] | max response [4] -0.593% | max response [5] -1.11% | outcome [6] inactive [at 17.4 µM] | Potency [7] | Potency [8] | outcome [9] | Potency [10] | Potency [11] | Potency [12] | Potency [13] | Potency [14] | Potency [15]

OC[C@@]1(O)CO[C@H](OC[C@H]2O[C@@H](OCCc3ccccc3)[C@H](O)[C@@H](O)[C@@H]2O)[C@@H]1O
inactive: max response [1] -3.48% | max response [2] -5.84% | outcome [3] | max response [4] -0.728% | max response [5] 5% | outcome [6] inactive [at 17.4 µM] | Potency [7] | Potency [8] | outcome [9] | Potency [10] | Potency [11] | Potency [12] | Potency [13] | Potency [14] | Potency [15]

COc1cc(C(=O)OC[C@H]2O[C@@H](OC(C)(C)C(=O)O)[C@H](O)[C@@H](O)[C@@H]2O)cc(OC)c1O
inactive: max response [1] -2.21% | max response [2] -6.34% | outcome [3] | outcome [4] | outcome [5] | outcome [6] inactive [at 17.4 µM] | Potency [7] | Potency [8] | outcome [9] | Potency [10] | Potency [11] | Potency [12] | Potency [13] | Potency [14] | Potency [15]
